This is one part of a sample in which hits are shown more often than they occur.
Cycloheximide cs = affects cycloheximide protein synthesis inhibition readout, counter-screen; cell reporter, cycloheximide protein synthesis inhibition counterscreen; max response, %; actives 12% (n = 300,000); in the data active = max response mostly above about 13%, no sharp cut-off; inactive = mostly below about 14%; note: read at 38.3 µM for the half of the compounds with a filed dose; 0% is about no effect
LmPK inhibitor = LmPK (Leishmania mexicana) enzyme inhibition | AID 1721 | purified LmPK, Kinase-Glo ATP luminescence, 1 h | Potency, µM (doses to about 57.5 µM), for inactives: at the highest dose activity change, negative = inhibition, usual class: inhibitors | actives 0.37% (n = 290,000) | Q27686; note: potency is the fitted concentration of half-maximal effect; % is set by controls: 0 for no effect and ±100 for the full control effect
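qHTS format; LmPK 0.1 nM; substrates PEP 0.5 mM and ADP 0.1 mM. One-hour room-temperature incubation, then coupled luciferase luminescence; 0.5 nM enzyme wells mark activation.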
Shiga inhibitor = Shiga toxin inhibition. Vero cells, Shiga toxin protein synthesis inhibition reporter. inhibition, % at 38.7 µM. actives 9.2% (n = 290,000). AID 2315; in the data active = inhibition mostly above about 28%, no sharp cut-off; inactive = mostly below about 43%; note: 0% is about no effect
Giardia FBPA inh = blocks Giardia fructose-bisphosphate aldolase activity. A8B2U2. purified Giardia FBPA. Potency, µM (titrated, usually from 59.6 µM), without a hit: at the highest dose activity, negative = inhibition, usual class: inhibitors. actives 0.71% (n = 290,000). AID 2451; note: potency is the fitted concentration of half-maximal effect; % is set by controls: 0 for no effect and ±100 for the full control effect; nearly all actives have a fitted effect of over 55% in size
Target sequence (A8B2U2 whole entry, looked up): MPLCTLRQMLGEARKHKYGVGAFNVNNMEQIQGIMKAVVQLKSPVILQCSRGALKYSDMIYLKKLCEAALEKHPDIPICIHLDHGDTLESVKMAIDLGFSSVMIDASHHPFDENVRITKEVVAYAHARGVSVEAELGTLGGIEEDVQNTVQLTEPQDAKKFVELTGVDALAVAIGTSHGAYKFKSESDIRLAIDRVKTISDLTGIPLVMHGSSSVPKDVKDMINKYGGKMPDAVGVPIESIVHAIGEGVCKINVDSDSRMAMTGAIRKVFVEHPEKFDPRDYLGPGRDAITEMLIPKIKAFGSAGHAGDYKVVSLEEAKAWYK
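40 nM FBPA preincubated 10 min at RT with compound (up to 57.5 uM final), then substrate plus GAPDH/TPI/NAD/arsenate coupling and diaphorase/resazurin added. Fluorescence read after 20 min at RT, 525/598 nm.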
TbPYK inhibitor = T. brucei pyruvate kinase inhibition | TbPYK enzyme, Kinase-Glo Plus ATP luminescence, 45 min | Potency, µM (doses to about 76.8 µM), for inactives: at the highest dose activity, negative = inhibition, hits mostly inhibitors | actives 0.12% (n = 410,000) | Q57TT1; note: potency is the fitted concentration of half-maximal effect; % is set by controls: 0 for no effect and ±100 for the full control effect; nearly all actives have a fitted effect of over 50% in size
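Luminescence from Kinase-Glo Plus, added after a 45-minute room-temperature reaction, served as the end-point read-out. The enzyme and substrate were preincubated with compound before ADP (130 uM final) initiated turnover. Concentration-effect curves came from normalized qHTS data.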
RE007 growth inh = less growth of the S. pombe RE007 Vpr strain; S. pombe RE007 Vpr strain, BacTiter-Glo ATP luminescence, 24 h; Potency, µM (titrated, usually from 92.2 µM), for the others: at the top dose activity change, negative = less growth, hits mostly inhibitors; actives 0.21% (n = 360,000); AID 651644; active = well fitted falling curve with a large enough effect; inconclusive = small, poorly fitted or top-dose-only effect; inactive = no such curve, though single readings can be large or run the other way; note: potency is the fitted concentration of half-maximal effect; % is set by controls: 0 for no effect and ±100 for the full control effect; nearly all actives have a fitted effect of over 50% in size
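Fission yeast RE007 carrying one integrated HIV-1 vpr copy, seeded at OD 0.01 in PMG+AL medium with 23 nL pinned compound. Grown 24 h at 30 degrees; viability read by BacTiter-Glo luminescence after 5 min.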
Numbers without * were called inactive. Unless noted, calls come from the whole dose curve; as a rule, active = well fitted curve in the direction sought with a large enough effect; inconclusive = small, poorly fitted or top-dose-only effect, or another doubt; inactive = no such curve, though single readings can be large; an effect the other way counts as inactive or inconclusive.

For CCN(C(=O)c1cc2c(=O)oc3ccccc3c2s1)c1ccc(C)c(C)c1 the results were TbPYK inhibitor -1%.
Screening CC[C@H](C)[C@H](NC(=O)CNC(=O)[C@H](CCCNC(=N)N)NC(=O)[C@H](CO)NC(=O)[C@H](C)NC(=O)[C@H](Cc1ccc(O)cc1)NC(=O)[C@H](Cc1c[nH]c2ccccc12)NC(=O)[C@H](C)NC(=O)[C@@H]1CCCN1C(=O)[C@H](CC(N)=O)NC(=O)[C@@H](NC(=O)[C@H](CC(=O)O)NC(=O)[C@@H]1CCCN1C(=O)[C@@H](NC(=O)[C@H](CCCNC(=N)N)NC(=O)[C@@H](NC(=O)[C@H](CCC(=O)O)NC(=O)[C@H](CCSC)NC(=O)[C@H](CO)NC(=O)[C@H](Cc1cnc[nH]1)NC(=O)[C@H](CCCNC(=N)N)NC(=O)[C@H](Cc1cnc[nH]1)NC(=O)[C@@H](NC(=O)[C@H](CCCNC(=N)N)NC(=O)[C@@H](N)CO)[C@@H](C)O)[C@@H](C)CC)[C@@H](C)O)[C@@H](C)CC)C(=O)N[C@@H](CCCNC(=N)N)C(=O)N1CCC[C@H]1C(=O)N[C@H](C(=O)NCC(=O)N[C@@H](CCCNC(=N)N)C(=O)N[C@@H](Cc1ccccc1)C(N)=O)C(C)C returned Cycloheximide cs -9, Shiga inhibitor -2 and Giardia FBPA inh 3%.
Screening O=C1/C(=C/c2cccs2)SC(=S)N1CC(=O)N1CCCCC1CCO (centres undefined) returned Cycloheximide cs 15*, LmPK inhibitor 0%, Shiga inhibitor 18, TbPYK inhibitor -11% and RE007 growth inh -14%.
For Cc1cccc(NC(=O)c2cnn(-c3ccccc3)c2C)c1C the results were Cycloheximide cs 27*, LmPK inhibitor -5%, Shiga inhibitor 41*, Giardia FBPA inh -9%, TbPYK inhibitor -7% and RE007 growth inh 6%.
CCOc1ccc(-c2nnn(CC(=O)NCc3ccc(F)cc3)n2)cc1OCC was read as Cycloheximide cs -6, LmPK inhibitor -1%, Shiga inhibitor -13, Giardia FBPA inh 0%, TbPYK inhibitor 1% and RE007 growth inh 6%.
Screening CC(NC(=O)Nc1ccc2c(c1)OCO2)C1CCCO1 (centres undefined) returned Cycloheximide cs 44*, LmPK inhibitor -3%, Shiga inhibitor 72*, Giardia FBPA inh -8%, TbPYK inhibitor 1% and RE007 growth inh -6%.
Screening CCC(Sc1nnc2c3ccccc3n(CC)c2n1)C(=O)Nc1ccc(NC(C)=O)cc1 (centres undefined) returned TbPYK inhibitor 1%.
Screening COc1ccc(C(=O)Nc2ccccc2C(=O)N/N=C/c2ccco2)cc1 returned Cycloheximide cs 41*, LmPK inhibitor 25µM*, Shiga inhibitor 55*, Giardia FBPA inh -4%, TbPYK inhibitor inconclusive and RE007 growth inh 18µM*.
Cc1ccc(-n2c(=O)c3cccnc3n2CC(=O)Nc2cccc(C)c2C)cc1 was read as TbPYK inhibitor -2%.
O=C(O)c1cccc(NC(=S)N/N=C/c2cccc(O)c2)c1 was read as Cycloheximide cs 14, LmPK inhibitor -7%, Shiga inhibitor 21, Giardia FBPA inh 20%, TbPYK inhibitor -6% and RE007 growth inh -8%.
For CC1COC(=O)O1 (centres undefined) the results were Cycloheximide cs 4, Shiga inhibitor -3 and Giardia FBPA inh 1%.
COc1ccc(Cc2nc(-c3ccc(Br)o3)no2)cc1OC was read as Cycloheximide cs 18*, LmPK inhibitor 11%, Shiga inhibitor 52, Giardia FBPA inh -28%, TbPYK inhibitor -12% and RE007 growth inh -12%.
For Cc1cccc(Nc2nnc(SCC3CCCCO3)s2)c1C (centres undefined) the results were Cycloheximide cs 54*, LmPK inhibitor 0%, Shiga inhibitor 66*, Giardia FBPA inh 1%, TbPYK inhibitor -1% and RE007 growth inh -26%.
CCc1cccc(NC(=O)Cn2c(=O)n(CC(=O)NCCc3ccccc3)c(=O)c3ccccc32)c1 was read as TbPYK inhibitor 6%.
For O=[N+]([O-])c1nn(-c2ccc(Cl)cc2)n(O)c1=NCc1ccccc1 the results were Cycloheximide cs 36*, LmPK inhibitor 0%, Shiga inhibitor 61, Giardia FBPA inh -9%, TbPYK inhibitor -1% and RE007 growth inh -22%.
Screening CCCCn1nnc(NC(=O)c2ccc([N+](=O)[O-])cc2Cl)n1 returned Cycloheximide cs 14, LmPK inhibitor 0%, Shiga inhibitor 26, Giardia FBPA inh -12%, TbPYK inhibitor 4% and RE007 growth inh 5%.
Screening CCN(CC)CCNC(=O)c1ccc(NC(=O)C2CCN(c3ncnc4sc(C)c(C)c34)CC2)cc1 returned Cycloheximide cs 20, LmPK inhibitor -6%, Shiga inhibitor 30, TbPYK inhibitor 0% and RE007 growth inh 6%.
Screening COc1cc(N=C2C(=O)N3c4c(cccc42)C(C)=CC3(C)C)cc(OC)c1 returned Cycloheximide cs -3, LmPK inhibitor -2%, Shiga inhibitor 11, Giardia FBPA inh -17%, TbPYK inhibitor 17% and RE007 growth inh -13%.
`N/C(=N\c1nc2ccccc2o1)NC(=O)c1ccc(Cl)cc1` gave Cycloheximide cs 2, LmPK inhibitor 0%, Shiga inhibitor 31, Giardia FBPA inh 7%, TbPYK inhibitor 2% and RE007 growth inh 5%.
O=C(O)c1ccc(N/N=C/c2cc(Br)cs2)cc1 was read as Cycloheximide cs 25*, LmPK inhibitor -2%, Shiga inhibitor 29, Giardia FBPA inh 19%, TbPYK inhibitor 4% and RE007 growth inh inconclusive.
Cc1cc(N2CCOCC2)ccc1/C=C1\NC(=O)N(CC(=O)Nc2ccccc2C)C1=O was read as Cycloheximide cs -1, LmPK inhibitor 0%, Shiga inhibitor -9, Giardia FBPA inh 3%, TbPYK inhibitor -3% and RE007 growth inh 2%.
`CCCc1nnc2n1N=C(c1ccc(-c3cc(Cl)ccc3Cl)o1)CS2` gave Cycloheximide cs 21*, LmPK inhibitor 1%, Shiga inhibitor active and Giardia FBPA inh 1%.
For Cc1ccc2nc(-c3ccc(Br)o3)oc(=O)c2c1 the results were Cycloheximide cs -2, LmPK inhibitor -4%, Shiga inhibitor -3, Giardia FBPA inh -1%, TbPYK inhibitor 1% and RE007 growth inh -16%.
`Cc1cc(C(F)(F)F)c2c(N)c(C(=O)Nc3cc(C)on3)sc2n1` gave Cycloheximide cs 55*, LmPK inhibitor -3%, Shiga inhibitor 117*, Giardia FBPA inh 9%, TbPYK inhibitor -15% and RE007 growth inh 9%.
Screening O=C(Nc1ccc(CN2CCOCC2)cc1)c1ccc(Br)o1 returned Cycloheximide cs 43*, LmPK inhibitor -4%, Shiga inhibitor 69*, Giardia FBPA inh -2%, TbPYK inhibitor -1% and RE007 growth inh -9%.
Screening COc1ccc(NC(=O)C#Cc2ccccc2)cc1 returned Cycloheximide cs 55*, LmPK inhibitor -8%, Shiga inhibitor 86*, Giardia FBPA inh -6%, TbPYK inhibitor 0% and RE007 growth inh -13%.
`COc1ccc(NC(=O)c2ccc(C)cc2)c[n+]1[O-]` gave Cycloheximide cs 12*, LmPK inhibitor 3%, Shiga inhibitor 32, Giardia FBPA inh 11%, TbPYK inhibitor 5% and RE007 growth inh -11%.
O=C(O)c1ccc(N=N/C(=N\Nc2ccc(C(=O)O)cc2)c2ccccc2)cc1 was read as TbPYK inhibitor -17% and RE007 growth inh -24%.
For O=C(c1ccc(N2CCOCC2)cc1)c1cccs1 the results were Cycloheximide cs 31*, LmPK inhibitor -30%, Shiga inhibitor 53*, Giardia FBPA inh -1%, TbPYK inhibitor -4% and RE007 growth inh -18%.
Screening N#C/C(=C\c1ccccc1O)C(=O)Nc1ccccn1 returned Cycloheximide cs 21*, LmPK inhibitor 4%, Shiga inhibitor 82*, Giardia FBPA inh -3%, TbPYK inhibitor 3% and RE007 growth inh 2%.
Screening O=C(Nc1ccc(N2CCCC2)c(Cl)c1)c1ccco1 returned Cycloheximide cs 32*, LmPK inhibitor -20%, Shiga inhibitor 92*, Giardia FBPA inh -18%, TbPYK inhibitor -3% and RE007 growth inh inconclusive.

Compound activity: PubChem BioAssay, National Center for Advancing Translational Sciences (NCATS)
